ChEMBL document CHEMBL1961873, “Compounds: GSK PKIS; Assays: Nanosyn kinase panel” (2012)

Assays:
[1] = biological target: Tyrosine-protein kinase SYK (Homo sapiens) (UniProt P43405); details: at 1 µM
[2] = biological target: T1, Tyrosine-protein kinase Tec (Homo sapiens) (UniProt P42680); details: at 0.1 µM
T1 sequence (whole entry): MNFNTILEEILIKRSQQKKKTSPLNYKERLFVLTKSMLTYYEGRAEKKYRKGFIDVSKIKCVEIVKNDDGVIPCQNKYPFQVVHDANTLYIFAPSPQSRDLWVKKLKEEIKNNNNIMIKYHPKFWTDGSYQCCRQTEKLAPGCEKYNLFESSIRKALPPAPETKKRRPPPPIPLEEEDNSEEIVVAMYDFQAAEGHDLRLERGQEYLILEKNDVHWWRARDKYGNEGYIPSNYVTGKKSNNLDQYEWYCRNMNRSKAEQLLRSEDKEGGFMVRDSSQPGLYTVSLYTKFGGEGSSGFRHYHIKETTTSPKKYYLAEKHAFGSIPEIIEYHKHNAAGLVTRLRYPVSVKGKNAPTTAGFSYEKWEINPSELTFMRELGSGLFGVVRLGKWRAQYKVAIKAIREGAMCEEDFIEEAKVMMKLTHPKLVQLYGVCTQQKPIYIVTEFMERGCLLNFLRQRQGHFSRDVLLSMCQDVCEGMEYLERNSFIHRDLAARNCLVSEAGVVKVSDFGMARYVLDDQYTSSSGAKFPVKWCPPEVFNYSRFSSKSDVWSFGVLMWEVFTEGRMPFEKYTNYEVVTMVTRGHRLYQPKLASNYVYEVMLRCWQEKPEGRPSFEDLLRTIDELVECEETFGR

[3] = biological target: T1, Tyrosine-protein kinase Tec (Homo sapiens); details: at 1 µM
[4] = biological target: Angiopoietin-1 receptor (Homo sapiens) (UniProt Q02763); details: at 0.1 µM
[5] = biological target: Angiopoietin-1 receptor (Homo sapiens) (UniProt Q02763); details: at 1 µM
[6] = biological target: T2, Non-receptor tyrosine-protein kinase TNK1 (Homo sapiens) (UniProt Q13470); details: at 0.1 µM
T2 sequence (whole entry): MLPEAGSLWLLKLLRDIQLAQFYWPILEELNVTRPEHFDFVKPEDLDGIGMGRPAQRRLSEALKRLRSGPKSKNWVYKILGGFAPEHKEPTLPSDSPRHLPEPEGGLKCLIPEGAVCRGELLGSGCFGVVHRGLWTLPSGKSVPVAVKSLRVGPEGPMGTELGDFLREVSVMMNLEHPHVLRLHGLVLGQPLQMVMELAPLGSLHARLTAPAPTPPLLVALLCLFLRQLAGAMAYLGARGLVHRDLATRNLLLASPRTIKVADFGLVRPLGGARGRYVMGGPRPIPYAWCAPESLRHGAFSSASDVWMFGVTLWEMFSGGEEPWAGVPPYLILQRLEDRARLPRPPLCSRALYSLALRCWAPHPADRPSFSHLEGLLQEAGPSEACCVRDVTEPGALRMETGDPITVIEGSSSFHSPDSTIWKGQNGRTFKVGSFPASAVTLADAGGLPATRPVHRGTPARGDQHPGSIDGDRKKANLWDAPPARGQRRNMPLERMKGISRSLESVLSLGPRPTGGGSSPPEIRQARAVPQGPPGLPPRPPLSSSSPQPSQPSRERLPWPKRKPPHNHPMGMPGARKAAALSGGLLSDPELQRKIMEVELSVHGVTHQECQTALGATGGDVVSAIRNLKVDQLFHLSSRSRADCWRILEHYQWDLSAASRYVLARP

[7] = biological target: T2, Non-receptor tyrosine-protein kinase TNK1 (Homo sapiens); details: at 1 µM
[8] = biological target: Activated CDC42 kinase 1 (Homo sapiens) (UniProt Q07912); details: at 0.1 µM
[9] = biological target: Activated CDC42 kinase 1 (Homo sapiens) (UniProt Q07912); details: at 1 µM
[10] = biological target: High affinity nerve growth factor receptor (Homo sapiens) (UniProt P04629); details: at 0.1 µM
[11] = biological target: High affinity nerve growth factor receptor (Homo sapiens) (UniProt P04629); details: at 1 µM
[12] = biological target: BDNF/NT-3 growth factors receptor (Homo sapiens) (UniProt Q16620); details: at 0.1 µM
[13] = biological target: BDNF/NT-3 growth factors receptor (Homo sapiens) (UniProt Q16620); details: at 1 µM
[14] = biological target: NT-3 growth factor receptor (Homo sapiens) (UniProt Q16288); details: at 0.1 µM
[15] = biological target: NT-3 growth factor receptor (Homo sapiens) (UniProt Q16288); details: at 1 µM
[16] = biological target: T3, Tyrosine-protein kinase TXK (Homo sapiens) (UniProt P42681); details: at 0.1 µM
T3 sequence (whole entry): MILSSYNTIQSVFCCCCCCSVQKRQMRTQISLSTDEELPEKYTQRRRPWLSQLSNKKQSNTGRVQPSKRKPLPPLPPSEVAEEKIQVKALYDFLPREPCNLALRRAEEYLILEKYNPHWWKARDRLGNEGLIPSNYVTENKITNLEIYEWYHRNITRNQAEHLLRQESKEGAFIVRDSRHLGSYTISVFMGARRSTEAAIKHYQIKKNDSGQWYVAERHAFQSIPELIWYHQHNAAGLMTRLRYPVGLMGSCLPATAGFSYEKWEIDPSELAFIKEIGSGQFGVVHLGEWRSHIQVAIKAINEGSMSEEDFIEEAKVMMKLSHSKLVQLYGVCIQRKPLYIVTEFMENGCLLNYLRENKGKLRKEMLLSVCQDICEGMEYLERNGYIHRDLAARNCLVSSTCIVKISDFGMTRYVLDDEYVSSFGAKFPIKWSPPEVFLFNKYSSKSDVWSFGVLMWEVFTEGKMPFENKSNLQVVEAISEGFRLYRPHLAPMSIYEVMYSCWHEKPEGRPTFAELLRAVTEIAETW

[17] = biological target: T3, Tyrosine-protein kinase TXK (Homo sapiens); details: at 1 µM
[18] = biological target: Non-receptor tyrosine-protein kinase TYK2 (Homo sapiens) (UniProt P29597); details: at 0.1 µM;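 also: each value is a mean of the inhibition readings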
[19] = biological target: T4, Dual specificity protein kinase TTK (Homo sapiens) (UniProt P33981); details: at 1 µM;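 also: reported figures are mean TTK inhibition at 1 µM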
T4 sequence (whole entry): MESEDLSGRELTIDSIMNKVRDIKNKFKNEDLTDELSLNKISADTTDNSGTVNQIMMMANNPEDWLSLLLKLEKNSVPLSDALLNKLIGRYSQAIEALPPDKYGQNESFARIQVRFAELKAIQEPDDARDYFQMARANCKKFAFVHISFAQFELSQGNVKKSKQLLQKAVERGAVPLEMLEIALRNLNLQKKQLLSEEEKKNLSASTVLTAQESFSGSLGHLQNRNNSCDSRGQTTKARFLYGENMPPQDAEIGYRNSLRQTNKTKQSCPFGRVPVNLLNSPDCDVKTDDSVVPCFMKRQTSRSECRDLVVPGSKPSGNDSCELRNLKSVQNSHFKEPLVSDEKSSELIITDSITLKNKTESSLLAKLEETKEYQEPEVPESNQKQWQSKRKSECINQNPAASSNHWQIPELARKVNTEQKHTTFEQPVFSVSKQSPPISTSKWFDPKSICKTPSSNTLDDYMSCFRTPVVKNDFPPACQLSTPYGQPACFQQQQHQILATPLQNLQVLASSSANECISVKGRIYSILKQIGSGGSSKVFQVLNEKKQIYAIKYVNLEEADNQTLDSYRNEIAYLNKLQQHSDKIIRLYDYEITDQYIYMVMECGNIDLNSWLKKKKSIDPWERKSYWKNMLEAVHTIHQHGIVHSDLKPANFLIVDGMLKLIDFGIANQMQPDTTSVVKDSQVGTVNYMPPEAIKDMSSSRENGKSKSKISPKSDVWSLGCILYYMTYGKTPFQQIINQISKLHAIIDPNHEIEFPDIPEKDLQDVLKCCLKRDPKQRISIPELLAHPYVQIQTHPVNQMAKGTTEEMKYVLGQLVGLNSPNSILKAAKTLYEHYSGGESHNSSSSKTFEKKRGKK

[20] = biological target: T5, Aurora kinase A (Homo sapiens) (UniProt O14965); details: at 0.1 µM;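 also: each reported value is a mean percent inhibition of Aurora-A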
T5 sequence (whole entry): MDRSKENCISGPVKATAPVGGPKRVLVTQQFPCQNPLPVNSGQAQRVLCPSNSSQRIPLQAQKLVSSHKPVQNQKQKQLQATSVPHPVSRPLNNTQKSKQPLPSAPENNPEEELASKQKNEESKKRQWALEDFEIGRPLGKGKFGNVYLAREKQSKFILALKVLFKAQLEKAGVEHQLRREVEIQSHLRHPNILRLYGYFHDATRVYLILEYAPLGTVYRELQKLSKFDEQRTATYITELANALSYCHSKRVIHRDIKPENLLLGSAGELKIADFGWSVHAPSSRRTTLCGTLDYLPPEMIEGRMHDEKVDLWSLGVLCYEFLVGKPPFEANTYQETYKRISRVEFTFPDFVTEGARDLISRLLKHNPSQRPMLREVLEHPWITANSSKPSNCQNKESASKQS

Chain of NT-3 growth factor receptor (Homo sapiens) (Q16288 32-839 limits assumed): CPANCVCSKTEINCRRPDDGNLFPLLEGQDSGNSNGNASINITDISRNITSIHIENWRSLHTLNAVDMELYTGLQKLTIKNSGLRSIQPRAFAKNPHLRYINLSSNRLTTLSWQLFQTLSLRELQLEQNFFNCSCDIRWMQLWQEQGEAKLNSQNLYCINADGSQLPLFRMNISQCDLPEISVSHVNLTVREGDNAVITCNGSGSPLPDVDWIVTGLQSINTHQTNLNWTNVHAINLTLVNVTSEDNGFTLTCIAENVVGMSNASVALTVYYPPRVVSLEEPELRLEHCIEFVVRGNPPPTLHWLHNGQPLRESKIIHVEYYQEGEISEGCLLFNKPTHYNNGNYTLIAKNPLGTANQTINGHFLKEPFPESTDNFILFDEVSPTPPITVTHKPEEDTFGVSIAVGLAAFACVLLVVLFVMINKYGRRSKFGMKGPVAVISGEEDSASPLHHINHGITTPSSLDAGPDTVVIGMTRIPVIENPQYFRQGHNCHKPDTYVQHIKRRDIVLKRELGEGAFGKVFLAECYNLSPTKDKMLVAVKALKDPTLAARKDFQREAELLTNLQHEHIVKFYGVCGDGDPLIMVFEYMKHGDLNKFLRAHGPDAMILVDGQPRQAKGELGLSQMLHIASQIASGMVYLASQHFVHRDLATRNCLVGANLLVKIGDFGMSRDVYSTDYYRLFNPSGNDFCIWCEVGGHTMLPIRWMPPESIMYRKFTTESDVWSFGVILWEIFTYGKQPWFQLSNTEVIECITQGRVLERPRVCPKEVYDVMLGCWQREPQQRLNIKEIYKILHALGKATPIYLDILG
Chain of BDNF/NT-3 growth factors receptor (Homo sapiens) (Q16620 32-822 limits assumed): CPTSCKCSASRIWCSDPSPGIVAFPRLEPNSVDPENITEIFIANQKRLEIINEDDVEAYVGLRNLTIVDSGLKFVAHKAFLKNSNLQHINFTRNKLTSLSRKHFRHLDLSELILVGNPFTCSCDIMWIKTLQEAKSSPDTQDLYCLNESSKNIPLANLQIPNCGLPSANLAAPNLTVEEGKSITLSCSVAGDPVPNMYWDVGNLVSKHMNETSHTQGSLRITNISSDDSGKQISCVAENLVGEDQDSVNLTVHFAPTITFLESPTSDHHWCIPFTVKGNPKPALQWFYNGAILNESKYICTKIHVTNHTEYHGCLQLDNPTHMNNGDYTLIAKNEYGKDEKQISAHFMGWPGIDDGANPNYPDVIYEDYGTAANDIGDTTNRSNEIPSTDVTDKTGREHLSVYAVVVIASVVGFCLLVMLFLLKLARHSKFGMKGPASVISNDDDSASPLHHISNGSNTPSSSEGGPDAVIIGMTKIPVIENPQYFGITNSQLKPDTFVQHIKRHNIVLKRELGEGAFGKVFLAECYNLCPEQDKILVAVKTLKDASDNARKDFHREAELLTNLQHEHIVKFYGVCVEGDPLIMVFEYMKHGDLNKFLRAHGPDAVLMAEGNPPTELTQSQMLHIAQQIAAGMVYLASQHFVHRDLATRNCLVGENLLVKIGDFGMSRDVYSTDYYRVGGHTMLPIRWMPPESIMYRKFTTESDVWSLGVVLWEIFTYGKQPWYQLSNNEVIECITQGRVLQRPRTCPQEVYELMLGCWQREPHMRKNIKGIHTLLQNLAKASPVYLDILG
Chain of Activated CDC42 kinase 1 (Homo sapiens) (Q07912 whole entry, looked up): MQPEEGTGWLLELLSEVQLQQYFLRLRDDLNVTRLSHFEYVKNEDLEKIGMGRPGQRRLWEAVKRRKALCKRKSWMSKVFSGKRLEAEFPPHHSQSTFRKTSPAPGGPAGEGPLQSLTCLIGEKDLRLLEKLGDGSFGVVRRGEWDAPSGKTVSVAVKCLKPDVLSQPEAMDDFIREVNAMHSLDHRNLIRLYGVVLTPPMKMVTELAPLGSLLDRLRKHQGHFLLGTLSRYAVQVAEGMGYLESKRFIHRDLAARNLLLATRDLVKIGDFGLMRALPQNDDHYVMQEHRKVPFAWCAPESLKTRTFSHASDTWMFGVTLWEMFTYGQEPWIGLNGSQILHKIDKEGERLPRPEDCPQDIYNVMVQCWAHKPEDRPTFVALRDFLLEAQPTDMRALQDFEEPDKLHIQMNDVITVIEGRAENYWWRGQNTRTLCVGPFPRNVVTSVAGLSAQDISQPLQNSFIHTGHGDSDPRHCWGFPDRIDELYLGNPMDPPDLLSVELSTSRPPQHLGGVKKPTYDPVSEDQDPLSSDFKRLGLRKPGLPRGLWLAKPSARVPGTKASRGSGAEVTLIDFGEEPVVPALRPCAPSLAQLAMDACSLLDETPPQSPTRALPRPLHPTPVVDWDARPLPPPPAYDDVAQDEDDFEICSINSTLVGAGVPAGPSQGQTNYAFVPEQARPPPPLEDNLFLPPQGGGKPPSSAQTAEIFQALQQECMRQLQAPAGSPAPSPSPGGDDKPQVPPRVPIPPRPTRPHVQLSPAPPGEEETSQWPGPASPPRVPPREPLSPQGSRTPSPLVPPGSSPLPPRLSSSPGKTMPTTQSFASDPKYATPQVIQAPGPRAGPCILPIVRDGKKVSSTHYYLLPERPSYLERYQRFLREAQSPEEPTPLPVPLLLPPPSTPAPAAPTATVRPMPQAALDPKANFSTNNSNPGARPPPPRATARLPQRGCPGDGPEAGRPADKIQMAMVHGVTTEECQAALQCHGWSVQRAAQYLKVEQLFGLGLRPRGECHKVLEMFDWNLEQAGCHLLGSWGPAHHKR
Chain of Angiopoietin-1 receptor (Homo sapiens) (Q02763 whole entry): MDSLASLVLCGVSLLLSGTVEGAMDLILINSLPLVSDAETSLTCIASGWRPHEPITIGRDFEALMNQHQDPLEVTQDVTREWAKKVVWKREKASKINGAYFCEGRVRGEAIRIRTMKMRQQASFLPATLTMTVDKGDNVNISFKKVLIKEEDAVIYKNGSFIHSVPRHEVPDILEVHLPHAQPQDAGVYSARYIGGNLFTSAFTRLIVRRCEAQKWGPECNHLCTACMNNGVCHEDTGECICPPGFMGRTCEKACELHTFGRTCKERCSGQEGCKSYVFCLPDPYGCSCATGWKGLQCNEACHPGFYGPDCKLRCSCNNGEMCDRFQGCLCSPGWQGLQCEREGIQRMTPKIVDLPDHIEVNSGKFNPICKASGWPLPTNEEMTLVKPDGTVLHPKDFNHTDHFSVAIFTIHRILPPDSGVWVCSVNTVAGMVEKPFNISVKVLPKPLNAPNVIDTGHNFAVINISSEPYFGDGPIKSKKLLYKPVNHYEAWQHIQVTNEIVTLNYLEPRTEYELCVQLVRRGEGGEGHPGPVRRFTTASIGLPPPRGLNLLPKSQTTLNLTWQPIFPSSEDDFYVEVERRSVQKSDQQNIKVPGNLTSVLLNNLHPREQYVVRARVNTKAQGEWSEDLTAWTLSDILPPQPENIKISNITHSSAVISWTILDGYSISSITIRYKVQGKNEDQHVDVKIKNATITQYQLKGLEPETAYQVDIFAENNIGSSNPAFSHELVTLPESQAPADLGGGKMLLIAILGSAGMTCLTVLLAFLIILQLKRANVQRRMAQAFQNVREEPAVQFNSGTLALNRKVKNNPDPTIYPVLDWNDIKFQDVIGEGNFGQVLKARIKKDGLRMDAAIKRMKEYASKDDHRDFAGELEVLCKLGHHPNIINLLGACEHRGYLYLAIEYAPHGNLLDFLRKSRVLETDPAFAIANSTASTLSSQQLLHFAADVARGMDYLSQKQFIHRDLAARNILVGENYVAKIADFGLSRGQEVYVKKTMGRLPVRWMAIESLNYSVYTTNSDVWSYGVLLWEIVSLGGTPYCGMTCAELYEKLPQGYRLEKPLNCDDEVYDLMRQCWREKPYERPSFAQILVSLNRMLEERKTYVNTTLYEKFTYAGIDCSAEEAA
Chain of High affinity nerve growth factor receptor (Homo sapiens) (P04629 33-796 limits assumed): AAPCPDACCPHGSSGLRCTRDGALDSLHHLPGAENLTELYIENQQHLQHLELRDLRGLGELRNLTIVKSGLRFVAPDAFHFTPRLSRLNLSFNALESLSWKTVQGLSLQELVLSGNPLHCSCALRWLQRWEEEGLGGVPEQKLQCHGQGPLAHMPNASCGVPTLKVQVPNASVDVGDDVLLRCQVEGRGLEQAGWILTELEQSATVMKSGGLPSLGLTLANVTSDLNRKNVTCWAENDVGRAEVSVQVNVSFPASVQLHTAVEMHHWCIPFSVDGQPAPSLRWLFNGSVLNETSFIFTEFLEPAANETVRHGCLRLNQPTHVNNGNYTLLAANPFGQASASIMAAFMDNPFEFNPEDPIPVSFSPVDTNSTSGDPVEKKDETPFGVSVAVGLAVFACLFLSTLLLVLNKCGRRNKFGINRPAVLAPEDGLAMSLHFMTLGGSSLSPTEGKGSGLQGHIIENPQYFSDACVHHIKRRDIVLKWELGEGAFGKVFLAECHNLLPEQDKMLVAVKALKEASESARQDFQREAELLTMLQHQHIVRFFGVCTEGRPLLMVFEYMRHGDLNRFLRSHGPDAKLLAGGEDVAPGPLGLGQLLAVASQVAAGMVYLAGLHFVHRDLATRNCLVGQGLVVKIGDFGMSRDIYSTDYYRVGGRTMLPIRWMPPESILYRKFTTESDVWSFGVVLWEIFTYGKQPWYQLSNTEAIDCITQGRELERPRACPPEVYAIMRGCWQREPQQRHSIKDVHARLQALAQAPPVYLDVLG

Row | SMILES | inhibition [1] [%] | inhibition [2] [%] | inhibition [3] [%] | inhibition [4] [%] | inhibition [5] [%] | inhibition [6] [%] | inhibition [7] [%] | inhibition [8] [%] | inhibition [9] [%] | inhibition [10] [%] | inhibition [11] [%] | inhibition [12] [%] | inhibition [13] [%] | inhibition [14] [%] | inhibition [15] [%] | inhibition [16] [%] | inhibition [17] [%] | inhibition [18] [%] | inhibition [19] [%] | inhibition [20] [%]
1 | COc1cc2c(cc1Nc1nc(Nc3cccc(F)c3C(N)=O)c3cc[nH]c3n1)N(C(=O)CN1CCN(C(C)C)CC1)CC2 | 3.08 | 5.26 | 1.94 | 4.46 | 2.66 | 3.48 | 22.4 | 1.09 | 5.91 | 1.48 | 0.01 | -0.13 | 0.84 | -1.97 | -0.99 | 7.39 | 3.01 | 0.12 | 47.7 | 0.69
2 | CN(c1ccc(NC(=O)NCCN2CCOCC2)cc1)c1ccnc(Nc2ccc(CS(C)(=O)=O)cc2)n1 | -6.78 | 5.49 | 24.8 | 3.99 | 29.3 | 15.5 | 63.5 | 1.35 | 8.46 | 1.46 | 5.98 | 3.15 | 8 | 1.78 | 11.3 | 16.9 | 57.7 | -6.06 | 7.72 | 24.5
3 | Cc1c2ccc(N(C)c3ccnc(Nc4cccc(S(N)(=O)=O)c4)n3)cc2nn1C | -6.33 | 13.8 | 50.2 | 12.4 | 53 | 16.6 | 60.1 | 1.67 | 4.21 | 4.18 | 7.91 | 4.05 | 9.82 | 4.05 | 11.1 | 20.5 | 59.4 | -3.68 | 29.9 | 11.7
4 | CN(C)CCNC(=O)Nc1ccc(N(C)c2ccnc(Nc3ccc(CS(C)(=O)=O)cc3)n2)cc1 | -4.22 | 5.73 | 14.7 | 2.91 | 12.6 | 12.7 | 47.1 | 1.49 | 4.15 | 1.76 | 7.1 | 2.82 | 9.09 | 4.45 | 11.9 | 8.39 | 34.3 | -2.14 | 11.4 | 13.7
5 | CS(=O)(=O)CCNCc1ccc(-c2ccc3ncnc(Nc4ccc(OCc5ccccc5)cc4)c3c2)o1 | -0.71 | 1.49 | 7.43 | 1.24 | 4.15 | 3.51 | 16.6 | 1.73 | 2.69 | 1.91 | 2.55 | 2.66 | 4.99 | 3.88 | 5.1 | 0.48 | 3.39 | -1.78 | 7.19 | 3.51
6 | COc1cccc(-n2ncc3c(N/N=C/c4ccc(C(=O)NCCN(C)C)cc4)ncnc32)c1 | 5.44 | 4.74 | 19.6 | 8.62 | 46.4 | 25.4 | 68.3 | 2.34 | 13.2 | 6.69 | 12.1 | 5.53 | 26.5 | 3.96 | 20.7 | 7.49 | 29.4 | -5.03 | 11.6 | 8.37
